Screens as filed in PubChem BioAssay.
INS-1E GSIS act = GLuc luminescence reporter in INS-1E cells, primary screen for activators of glucose-dependent secretion of insulin | activation, % at 16.6 µM | 370,000 compounds, 0.61% hits | INS-1E GLuc reporter insulin secretion, 2-3 h | AID 743287, 2014;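 active = lowest replicate activation of at least 40%, so every replicate reaches that level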;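 also: 0% = median of neutral control wells and 100% = median of IBMX positive control wells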
CaV13 ICDI inh = Disruptors of the CACNA1D IQ motif to Ca2+-dependent inactivation inhibitor domain association, primary screening, Förster resonance energy transfer in intact living …. HEK cells, CFP/YFP FRET ICDI-IQ, plate reader, 10 min; percent FRET-ratio fall versus neutral wells. inhibition, % at 12.3 µM. 340,000 compounds, 0.098% hits;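 active = mean replicate inhibition of at least 30% and at least 1% of replicates passing that level; inconclusive = only one of the two criteria is met; inactive = neither criterion is met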;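 also: 0% = median of the neutral control wells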
PGC1a acetyl inh = inhibitors of PGC1a acetylation signal, primary screen, cell-based, U2OS, AlphaScreen, inhibitor mode | AlphaScreen anti-acetyl-lysine; with virally co-expressed GCN5 acetyltransferase | inhibition, % at 15.6 µM | 350,000 compounds, 0.17% hits | AID 651687, 2012;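 active = every replicate shows inhibition of at least 40%; inconclusive = mean inhibition at least 40% but some replicate below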;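 also: 0% = neutral control wells and 100% = positive control wells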
ERAP1 HTS inh = human ERAP1 aminopeptidase inhibitors, primary screen, biochemical, single point, plate reader | Endoplasmic reticulum aminopeptidase 1 (Homo sapiens), Q9NZ08 | recombinant ERAP1, Leu-AMC fluorescence, 60 min | inhibition, % at 10.7 µM | 340,000 compounds, 0.15% hits;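 active = mean replicate inhibition of at least 30%, or all replicates individually reaching that 30% level; inactive = mean below 30% and not every replicate reaching it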;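 also: 0% = neutral control wells and 100% = L-leucinethiol positive control wells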
DENV2 CPE = inhibitors of DENV2 cytopathic effect, primary screen, cell-based, plate reader, single concentration | DENV2-infected cells, cytopathic effect rescue | CPE inhibition, % at 9.99 µM | 350,000 compounds, 1.7% hits | AID 651640, 2012; in the data active = CPE inhibition above about 20%, passing the limit was not always enough; inconclusive = no clear call, values can overlap the other calls; tested in BHK-21 cells;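 also: 0% = median of neutral control wells and 100% = median of positive control wells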
Ecoli rRNA inh = reduced GFP signal of wild-type E. coli, primary screen, bacterial rRNA inhibitor project, GFP/RFP fluorescence, OD600, single point. 350,000 compounds, 1.6% hits. GFP signal change (wild-type ribosome), % (test concentration not listed). E. coli WT GFP vs humanized-ribosome RFP mutants, 24 h; active compounds read low; DMSO median 0, no signal -100;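 active = significant combined selectivity score with lowered wild-type GFP, culture density cut under 30%, mutant RFP and density less affected; inactive = any of these conditions unmet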
* hit, by the source's call; ? = inconclusive; / = no result shown; + = active, no number. Hits are enriched below; roughly 3.2% of the tested compounds scored in any of these assays.

SMILES	INS-1E GSIS act	CaV13 ICDI inh	PGC1a acetyl inh	ERAP1 HTS inh	DENV2 CPE	Ecoli rRNA inh
C[C@H]1CN([C@@H](C)CO)C(=O)Cc2cc(NC(=O)Cc3ccccc3)ccc2O[C@H]1CN(C)Cc1ccc(C(=O)Nc2ccccc2N)cc1	10	/	-10	-2	-7	-7
c1ccc(-c2c[n+]3c(n2-c2ccccc2)CCC3)cc1	15	-5	/	2	-2	2
O=C(NCCNC(=O)c1ccccc1)c1ccccc1	1	0	3	2	9	4
CO[C@H]1CN(C)C(=O)c2ccc(NS(=O)(=O)c3cccc(F)c3)cc2OC[C@H](C)N(C(=O)Cc2cccnc2)C[C@H]1C	13	/	4	-1	23*	-1
COc1ccccc1-c1ccc2c(c1)[C@H]1[C@H](CCN1S(=O)(=O)c1ccccc1F)[C@@H](CO)N2	-23	/	-12	0	9	4
CCC(=O)Nc1ccc2c(c1)OC[C@@H](C)N(Cc1cncnc1)C[C@H](C)[C@H](OC)CN(C)C2=O	-8	/	5	-3	1	0
COc1ccc(S(=O)(=O)NCCC(=O)NCc2ccc(F)cc2)cc1	2	-10	80*	/	/	/
CCCCNCC1CCCO1 (stereo not given)	41*	-19	/	-1	3	12
O=C(Nc1ccc2c(c1)OCCO2)c1cc2sccc2n1Cc1ccccc1	/	/	-14	/	/	/
C[C@H](CO)N1C[C@H](C)[C@@H](CN(C)S(=O)(=O)c2ccc(Cl)cc2)Oc2c(NC(=O)c3nc4ccccc4s3)cccc2C1=O	-6	/	5	1	25*	-2
O=C(NC(=S)Nc1ccccc1N1CCCC1)c1ccco1	/	-19	0	3	6	8
Cc1noc(C)c1NC(=O)N(C)C[C@@H]1OCCCC[C@@H](C)Oc2ccc(NC(=O)NC3CCCCC3)cc2C(=O)N([C@@H](C)CO)C[C@H]1C	5	/	-12	-5	76*	1
CCCSc1nc2c(cnn2-c2ccccc2)c(=O)n1N	-6	-4	8	11	18	-19*
Clc1ccc(/C=N/NC2=Nc3cccc4cccc2c34)cc1	98*	-6	/	/	/	/
COc1ccc(Oc2cc(NN3CCCCC3)c([N+](=O)[O-])cc2[N+](=O)[O-])cc1OC	9	-9	16	-1	38*	0
O=C(CSc1nccn1Cc1ccco1)Nc1ccccc1F	22	/	/	-3	-1	10
C[C@H](CO)N1C[C@H](C)[C@H](CN(C)S(=O)(=O)c2ccc(Cl)cc2)OCCCC[C@H](C)Oc2ccc(NC(=O)C3CCCCC3)cc2C1=O	-1	/	3	1	17	-1
OC[C@H]1[C@H](c2ccc(C#CC3CCCC3)cc2)[C@@H]2CN(CCC(F)(F)F)CCCCN12	24	/	-65	12	-6	-58
COc1ccc2c3c(n(C)c2c1)[C@H](CO)NCC31CN(C(=O)c2ccc(F)cc2)C1	9	/	4	/	69*	0
COC(=O)c1cccc(N2C(=O)c3ccccc3S2(=O)=O)c1	/	-5	/	/	/	/
